Source: paper PMC5540273 (PLoS ONE, 2017)
Where two headings read alike, the source gives them in different places.

Key:
DYRK1B = conditions: n = 1
DYRK2 = conditions: concentration: 1 μM, replicates: in singlicate; n = 1
EGFR = conditions: concentration: 1 μM, replicates: in singlicate; n = 1
EIF2AK1 = conditions: n = 1
EPHA1 = conditions: concentration: 1 μM, replicates: in singlicate; n = 1
EPHA2 = conditions: concentration: 1 μM, replicates: in singlicate; n = 1
EPHA3 = conditions: concentration: 1 μM, replicates: in singlicate; n = 1
EPHA4 = conditions: concentration: 1 μM, replicates: in singlicate; n = 1
EPHA5 = conditions: concentration: 1 μM, replicates: in singlicate; n = 1
EPHA6 = conditions: n = 1
[1] = concentration: 1 μM, replicates: in singlicate
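Note: KINOMEscan kinase panel screen.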

Structure (SMILES) | %Inh (DYRK1B; [1]) | %Inh (DYRK2) | %Inh (EGFR) | %Inh (EIF2AK1; [1]) | %Inh (EPHA1) | %Inh (EPHA2) | %Inh (EPHA3) | %Inh (EPHA4) | %Inh (EPHA5) | %Inh (EPHA6; [1]) | %Inh (DYRK1B; 1 µM) | %Inh (EIF2AK1; 1 µM) | %Inh (EPHA6; 1 µM)
Cn1cc(-c2ccc3c(c2)CCN3C(=O)Cc2cc(F)cc(F)c2F)c2c(N)ncnc21 [GSK2634140] | 4% | 5% | 16% | 80% | 4% | 9% | 0% | 6% | 0% | 1% |  |  | 
CSc1ccc(NC2=C(c3ccc(Cl)cc3)C(=O)NC2=O)cc1 [SB-317658] | 17% | 22% | 6% | 0% | 32% | 0% | 0% | 28% | 31% | 26% |  |  | 
CNc1nccc(-c2ccc3c(N)n[nH]c3c2)n1 [GSK2206003] | 99.1% | 90% | 25% | 0% | 11% | 0% | 12% | 7% | 0% | 0% |  |  | 
Cc1ccccc1CC(=O)N1CCc2cc(-c3cn(C)c4ncnc(N)c34)ccc21 [GSK2603346] | 4% | 4% | 22% | 90.1% | 13% | 5% | 0% | 0% | 0% | 10% |  |  | 
CCNC(=O)/C=C/c1n[nH]c2cc(Sc3ccccc3C(=O)NC)ccc12 | 0% | 7% | 23% | 29% | 9% | 7% | 0% | 5% | 42% | 16% |  |  | 
CCOc1nccc(-c2c(-c3ccc(F)cc3)ncn2C2CCNCC2)n1 [SB-249175] | 50% | 6% | 9% | 45% | 10% | 0% | 13% | 4% | 0% | 7% |  |  | 
Cl.N#CCc1ccc(Nc2nccc(Nc3ccc(Oc4ccccc4)cc3)n2)cc1 [GW639905] | 0% | 8% | 33% | 5% | 1% | 9% | 0% | 0% | 0% | 0% |  |  | 
COc1cc(Nc2nccc(N3CCC(NS(=O)(=O)c4ccc(NC(C)=O)cc4)CC3)n2)cc(OC)c1OC [GSK1379825] | 8% | 10% | 11% | 7% | 54% | 46% | 0% | 28% | 0% | 37% |  |  | 
Cn1cc(-c2cnc(N)c3c(-c4ccc5c(c4)CCN5C(=O)Cc4ccccc4)csc23)cn1 [GSK2593074] |  | 8% | 3% |  | 11% | 0% | 0% | 11% | 0% |  | 0% | 7% | 11%
c1ccc(Oc2ccc(Nc3ccnc4cc(-c5ccc(CN6CCCCC6)o5)ccc34)cc2)nc1 [GW567143] | 0% | 10% | 55% | 0% | 78% | 0% | 6% | 3% | 0% | 0% |  |  | 
Cc1nn2c(=O)cc(N3CCO[C@H](C)C3)nc2n1Cc1cccc(Cl)c1Cl [GSK2373693] | 11% | 12% | 28% | 1% | 1% | 21% | 0% | 0% | 0% | 0% |  |  | 
O=C(O)C(F)(F)F.O=c1[nH]ccc2nc(N[C@@H]3CCNC3)nc(Nc3cc(Cl)cc(Cl)c3)c12 [GSK2188764] | 21% | 36% | 25% | 18% | 6% | 0% | 72% | 0% | 0% | 0% |  |  | 
Cc1ccc(NC(=O)c2ccc(Cl)c(Cl)c2)cc1-c1ccc(C(=O)Nc2ccncc2)cc1 [GSK1398460] | 6% | 7% | 32% | 7% | 13% | 14% | 1% | 32% | 12% | 18% |  |  | 
COc1cc(Nc2ccnc3cc(-c4ccncc4)ccc23)cc(OC)c1OC.Cl [GW494610] | 0% | 4% | 58% | 0% | 96.9% | 83% | 48% | 48% | 37% | 0% |  |  | 
COc1cccc(NC(=O)NCCNc2ccnc(Nc3ccc(F)cc3)n2)c1 [GSK1379879] | 25% | 0% | 43% | 0% | 52% | 27% | 0% | 0% | 0% | 0% |  |  | 
Cn1cc(-c2ccc3c(c2)CCN3C(=O)Cc2cc(F)cc(C(F)(F)F)c2)c2c(N)ncnc21 [GSK2635225] | 0% | 4% | 23% | 22% | 21% | 11% | 26% | 0% | 0% | 17% |  |  | 
CCNc1nccc(-c2c(-c3ccc(F)cc3)ncn2C2CCN(C)CC2)n1 | 0% | 100% | 0% | 0% | 0% | 0% | 0% | 5% | 0% | 0% |  |  | 

Structure (SMILES) | %Inh (DYRK1B; [1]) | %Inh (DYRK2) | %Inh (EGFR) | %Inh (EIF2AK1; [1]) | %Inh (EPHA1) | %Inh (EPHA2) | %Inh (EPHA3) | %Inh (EPHA4) | %Inh (EPHA5) | %Inh (EPHA6; [1]) | %Inh (DYRK1B; 1 µM) | %Inh (EIF2AK1; 1 µM) | %Inh (EPHA6; 1 µM)
O=C(Nc1n[nH]c2nc(-c3cccc(O)c3)ccc12)C1CC1 [SB-711805] | 86% | 79% | 5% | 0% | 13% | 0% | 19% | 0% | 0% | 15% |  |  | 
O=C(Nc1n[nH]c2cc(-c3cccs3)ccc12)C1CC1 [SB-731284] | 0% | 34% | 4% | 7% | 0% | 0% | 13% | 0% | 0% | 0% |  |  | 
Nc1cccc(-c2ccc3c(N)n[nH]c3c2)c1 [GSK2193613] | 0% | 74% | 0% | 0% | 9% | 5% | 15% | 0% | 0% | 3% |  |  | 
COC(=O)Nc1nc2cc(Oc3ccc(NC(=O)Nc4cccc(SC)c4)cc3)ccc2[nH]1.Cl [GW697999] | 0% | 7% | 29% | 0% | 59% | 88% | 15% | 64% | 26% | 92.6% |  |  | 
CC(C)NCC(Cc1ccccc1)NC(=O)c1cc(Br)c(-c2ccnc3[nH]ccc23)s1.Cl.Cl (stereo not drawn) [GSK1383281] | 29% | 33% | 26% | 0% | 6% | 0% | 8% | 0% | 0% | 0% |  |  | 
O=C(Nc1n[nH]c2nc(-c3ccccc3O)ccc12)C1CC1 [SB-711880] | 56% | 14% | 27% | 0% | 0% | 4% | 30% | 0% | 5% | 0% |  |  | 
CN1CCN(Cc2ccc(NC(=O)Nc3ccc(N(C)c4ccnc(Nc5ccc(CS(C)(=O)=O)cc5)n4)cc3)cc2)CC1.Cl [GW827654] | 3% | 32% | 0% | 0% | 33% | 29% | 49% | 0% | 5% | 2% |  |  | 
COc1cccc(-c2nc(-c3ccccc3)[nH]c2-c2ccncc2)c1 [SB-610250] | 20% | 2% | 12% | 5% | 18% | 0% | 0% | 17% | 0% | 9% |  |  | 
Cc1cc(-c2ccnc(Nc3cccc(C#N)c3)n2)cc(C)c1O [GSK1440913] | 51% | 61% | 38% | 0% | 27% | 24% | 4% | 13% | 0% | 13% |  |  | 
Cc1ccc(NC(=O)c2ccnc(N3CCCCC3)c2)cc1-c1ccc(C(=O)NCC2CC2)cc1 [GW775610] | 29% | 2% | 26% | 0% | 0% | 5% | 6% | 0% | 31% | 0% |  |  | 
Cc1ccc(NC(=O)c2cccc(N3CCCCC3)c2)cc1-c1ccc(C(=O)NCC2CC2)cc1 [GSK1917008] | 0% | 18% | 35% | 8% | 18% | 33% | 4% | 37% | 3% | 34% |  |  | 
Fc1cc(Cl)ccc1Nc1ccnc2cc(-c3ccc(CN4CCOCC4)o3)ccc12 [GW560109] | 7% | 13% | 71% | 10% | 94.5% | 34% | 32% | 41% | 0% | 65% |  |  | 
CC(C)c1nc(-c2ccc(F)c(NS(=O)(=O)c3c(F)cccc3F)c2)c(-c2ccnc(Nc3ccc(N4CCOCC4)nc3)n2)s1 [GSK1804250] | 0% | 2% | 82% | 67% | 96.2% | 17% | 31% | 30% | 1% | 50% |  |  | 
NCCC(NC(=O)c1cc(Br)c(-c2ccnc3[nH]ccc23)s1)c1ccccc1.O=C(O)C(F)(F)F.O=C(O)C(F)(F)F (stereo not drawn) [GSK1307810] | 70% | 57% | 19% | 0% | 10% | 1% | 35% | 0% | 0% | 0% |  |  | 
N#Cc1cnc2cc(-c3cnc(CNCCN4CCOCC4)s3)ccc2c1Nc1ccc(Oc2ccccc2)cc1 [GW664114] | 5% | 14% | 98.1% | 0% | 8% | 0% | 10% | 11% | 0% | 19% |  |  | 
CN(C)CCOc1ccc(-c2cc(-c3ccc(Cl)c(O)c3)c(-c3ccncc3)[nH]2)cc1.Cl.Cl [SB-684387] | 30% | 18% | 38% | 31% | 51% | 16% | 19% | 10% | 0% | 32% |  |  | 
